The values below come from PubChem BioAssay AID1942 (Johns Hopkins Ion Channel Center, 2009).

Molecules are shown by their SMILES. The campaign covered roughly 2,400 compounds. About 580 (24%) were called active. A selection follows. A number with no mark means an inactive call.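 How the source made its calls: active means activity change at or above the mean plus 3 SD of buffer wells without dofetilide, per plate; inactive means the rest.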

Potassium voltage-gated channel subfamily KQT member 2 (Rattus norvegicus), sequence (O88943 whole entry, looked up): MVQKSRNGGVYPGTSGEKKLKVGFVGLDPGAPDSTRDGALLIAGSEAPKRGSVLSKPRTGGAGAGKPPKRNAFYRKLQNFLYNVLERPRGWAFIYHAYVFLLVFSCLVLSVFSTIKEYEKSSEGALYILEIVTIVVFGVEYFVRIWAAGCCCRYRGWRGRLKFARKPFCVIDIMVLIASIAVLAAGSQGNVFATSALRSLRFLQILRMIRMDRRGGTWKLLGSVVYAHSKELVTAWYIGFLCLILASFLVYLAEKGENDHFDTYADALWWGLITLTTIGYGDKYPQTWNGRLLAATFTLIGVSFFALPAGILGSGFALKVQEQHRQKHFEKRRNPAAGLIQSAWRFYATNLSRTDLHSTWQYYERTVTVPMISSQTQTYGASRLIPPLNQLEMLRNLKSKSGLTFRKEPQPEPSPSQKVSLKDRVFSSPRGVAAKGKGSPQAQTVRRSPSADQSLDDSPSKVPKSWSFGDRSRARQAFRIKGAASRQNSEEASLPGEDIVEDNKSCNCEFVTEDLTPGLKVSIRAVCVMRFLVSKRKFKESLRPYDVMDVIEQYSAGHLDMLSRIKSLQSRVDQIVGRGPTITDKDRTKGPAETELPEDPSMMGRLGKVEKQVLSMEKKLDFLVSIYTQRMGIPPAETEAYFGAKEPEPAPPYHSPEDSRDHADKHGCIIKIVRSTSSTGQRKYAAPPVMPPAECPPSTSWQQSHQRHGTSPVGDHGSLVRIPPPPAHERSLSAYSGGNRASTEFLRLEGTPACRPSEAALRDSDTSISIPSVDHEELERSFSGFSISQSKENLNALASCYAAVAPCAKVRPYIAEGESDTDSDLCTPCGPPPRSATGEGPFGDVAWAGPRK

The test has as its target Potassium voltage-gated channel subfamily KQT member 2 (Rattus norvegicus) (UniProt O88943). Nature of the test: KCNQ2 potentiation in CHO cells – cell-based, FluxOR thallium flux, counter-screen for hERG block protector project, confirmation (AID 1942).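 On activity change, less the hit threshold: normalized value minus buffer-control mean plus three SD of buffer wells.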 To be noted: FluxOR thallium flux fluorescence, at 10 µM, active compounds read high.
Consider `O=C(Cn1ncc2c3ccccc3n(Cc3ccccc3F)c2c1=O)N1CCC2(CC1)OCCO2`, for which the activity change is 37% (active). Consider `O=C1NC(=O)C(=Cc2ccc(-c3cc(Cl)ccc3[N+](=O)[O-])o2)C(=O)N1`, for which the activity change is -15.8%.

For `COc1ccc(-c2nc(CSCC(=O)N3CCC4(CC3)OCCO4)c(C)o2)cc1OC`, the activity change was -18.2%. On the same count and under the same terms, next, `O=C(O)CCC(=O)NCCC1=c2ccccc2=N/C1=C\c1c(O)n(Cc2ccc(F)cc2)c(=S)[nH]c1=O`: -17.9%. Same read-out and setting: the figure for `O=C1NC(=S)N(c2ccc(F)cc2)C(=O)/C1=C/c1ccco1` is 0.7% (active); for `C=CCN1C(=O)/C(=C/c2ccc(Br)s2)C(=O)NC1=S` it is -20.2%. As to `COc1ccc2c(c1)/C(=C/c1cnc[nH]1)C(=O)N2`, the activity change, less the hit threshold is 0.2% (active).

On to `O=C(COc1ccc(Br)cc1)N1CCN(Cc2ccc3c(c2)OCO3)CC1`, for which the activity change, less the hit threshold is -18.6%. Turning to `Cc1ccccc1N1C(=O)/C(=C/c2ccco2)C(=O)NC1=S`, the activity change was -6.4%. As for `COc1ccc(CN2CCCC(C(=O)c3sccc3C)C2)cc1O` (stereo not given), the activity change, less the hit threshold was -26.3%. `CC/C(=C\C=C\[C@@H]1C=C[C@@H]2CCC[C@H]2[C@@H]1C(=O)c1ccc[nH]1)[C@@H]1O[C@@H]([C@@H](C)C(=O)O)CC[C@@H]1C`: the activity change, less the hit threshold is 166% (active).

As for `CN(C)C(=O)O/N=C(\N)COc1ccc(C(C)(C)C)cc1`, the activity change, less the hit threshold is -13%. For the compound `O=c1c2ccccc2[nH]c(=S)n1-c1ccc2c(c1)OCCO2`, the activity change, less the hit threshold was -18.7%.

As for `O=C1NC(=O)N(CCNc2ncc(C(F)(F)F)cc2Cl)C(=O)C1Cc1ccc(Cl)cc1` (stereo not given), the activity change was -25.6%. With `N#CCCn1cc(C(=O)Nc2ccccc2Cl)c(-c2ccc(F)cc2)n1`, the activity change, less the hit threshold was -16.8%. `O=c1[nH]c(=S)[nH]c(O)c1/C=C1/C=c2ccccc2=N1`: the activity change is -27.3%. As for `CCOC(=O)c1c(NS(=O)(=O)c2ccccc2)n(CCCOC)c2nc3ccccc3nc12`, the activity change, less the hit threshold is -27.8%. Consider `COc1ccc(OC)c(N2C(=O)/C(=C/c3ccco3)C(=O)NC2=S)c1`, for which the activity change was -13.8%. As to `COc1cccc(OC)c1C(=O)Nc1nc(N)n(-c2ccccc2)n1`, the activity change, less the hit threshold was -9.7%. On to `O=C1NC(=O)N(c2ccccc2)C(=O)/C1=C/c1ccc(Sc2ccccc2)o1`, for which the activity change is -16.9%.
